# High-throughput results from PubChem.
# An excerpt weighted towards active compounds, which were near 1.5% of everything screened.
# BH1578 lux ind = inducers of Vibrio cholerae quorum light production without autoinducers; V. cholerae BH1578 lux reporter, luminescence, 6 h; activation, % at 18.7 µM; hit rate 0.16% among 350,000; in the data active = activation mostly above about 9.7%, no sharp cut-off
# PrPC surface inh = cell surface PrPC inhibition, primary TR-FRET screen; P04156; inhibition, % at 13.8 µM; TR-FRET read-out; hit rate 0.43% among 370,000; AID 720596; in the data active = inhibition above about 24%; note: 0% = median of the test wells and 100% = reference compound wells
# CCHF vOTU inh = CCHFV vOTU protease inhibition; AID 651958; inhibition, % at 11.5 µM; Pep-AMC fluorescence; hit rate 0.55% among 370,000; in the data active = inhibition above about 30%; note: 0% = vehicle wells with enzyme and 100% = no enzyme wells
# SSB-PriA inh = blocks PriA binding to SSB C-terminal tail; AlphaScreen SSBct-PriA binding, biotinylated peptide; inhibition, % at 33 µM; hit rate 0.6% among 430,000; in the data active = inhibition mostly above about 37%, no sharp cut-off; inactive = mostly below about 20%;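 note: plate controls were negative control peptide for no effect and reference peptide for full effect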
# TcdB inh = inhibitors of Clostridioides difficile toxin B glycohydrolase. P18177. TcdB glycohydrolase enzymatic assay, plate reader. hit rate 0.24% among 350,000. inhibition, % at 9.99 µM. AID 652162; in the data active = inhibition above about 10%
# DUSP3 inh = blocks human VHR1 dual specificity phosphatase; recombinant VHR phosphatase, pNPP absorbance; inhibition, % at 13.3 µM; hit rate 0.52% among 290,000; in the data active = inhibition above about 50%
# PrPC confirm = confirmation of inhibitors of cell surface human prion protein; inhibition, % at 13.8 µM; hit rate 65% among 1,500; cell surface PrPC level, TR-FRET; shares compounds with PrPC surface inh; AID 743200; in the data active = inhibition above about 25%
# LD9 cytotox = LD9 cell cytotoxicity, PrPc inhibitor counter-screen; hit rate 29% among 1,500; inhibition, % at 13.8 µM; shares compounds with PrPC surface inh; LD9 cells cytotoxicity, luminescence viability; in the data active = inhibition above about 9.5%
# An asterisk follows results filed as active; i = inactive; . = no result shown.
SMILES,BH1578 lux ind,PrPC surface inh,CCHF vOTU inh,SSB-PriA inh,TcdB inh,DUSP3 inh,PrPC confirm,LD9 cytotox
Cc1cc2ccccc2n1CCNC(=O)COc1ccccc1,i,42*,4,49*,0,-10,37*,-1
Cn1c(=O)c2c(nc(CN3CCc4ccccc4C3)n2Cc2ccccc2F)n(C)c1=O,.,27*,8,-2,.,-1,-2,-3
CCC(C)C1NC(=O)C(NC(=O)C(CC(C)C)N(C)C(=O)C2CCCN2C(=O)C(C)O)C(C)OC(=O)C(Cc2ccc(OC)cc2)N(C)C(=O)C2CCCN2C(=O)C(CC(C)C)NC(=O)[C@H](C)C(=O)[C@H](C(C)C)OC(=O)CC1O (some centres undefined),6,97*,29,-7,-3,.,98*,64*
COc1ccccc1CNC(=O)N[C@H]1CC(=O)N(c2ccc(C)c(C)c2)C1,.,.,.,-7,.,.,.,.
CC(=O)c1cccc(Nc2c3c(nc4ccccc24)CCC3)c1,-1,18,4,-6,1,-13,.,.
CNC(=O)c1c(NC(=O)c2ccc(S(=O)(=O)N3CCCC3)cc2)sc2c1CCN(C(C)C)C2,.,-16,8,.,2,-11,.,.
CCSc1nc(N)c2c3c(sc2n1)CCC3,i,25*,1,-12,.,2,39*,-3
O=C(O)c1ccccc1C(=O)c1cccc2c(Br)cccc12,-3,60*,12,-8,-1,.,91*,-6
Cc1ccc(Cc2c(-c3ccco3)nc3c(C)cc(Br)cn23)cc1,.,37*,11,.,-3,.,56*,-2
Cc1ccc(Cc2c(-c3ccccc3)nc3cc(C)ccn23)cc1,0,-2,24,.,1,.,.,.
Cc1ccc(Cn2c(Cc3ccccc3)nc3ccccc32)cc1,i,76*,6,-8,.,24,18,-4
Cc1nn(C)cc1C(=O)NC(C)(C)C,.,.,.,-18,.,.,.,.
O=C(O)C1CC1(c1ccccc1)c1ccccc1 (centres undefined),0,-2,-1,-7,1,-4,.,.
CS(=O)(=O)c1cccc(C(=O)Nc2cccc(-c3nc4ccccc4[nH]3)c2)c1,-1,129*,15,-14,1,34,-4,20*
Cc1cc(C)n(-c2ncc(NC(=O)c3cccs3)cn2)n1,.,.,.,-4,.,.,.,.
Cc1nc2ccc(Br)cc2c2c1CC(CO)O2 (centres undefined),1,29*,-3,3,-1,14,35*,-6
CCOC(=O)c1nn(-c2ccccc2C)c(=O)cc1N1CCN(C(=O)c2ccco2)CC1,.,.,.,-6,.,.,.,.
NC(=O)C1=C[C@@H](c2coc3ccccc3c2=O)C[C@@H](OCCCCO)O1,-1,27*,-6,0,1,25,32*,-3
COc1ccccc1NC(=O)CSc1nnc(-c2ccncc2)n1CC1CCCO1 (centres undefined),0,0,-19,-6,.,6,.,.
CN(C)C(=O)c1ccc(NC(=O)c2cccnc2)cc1,i,1,-3,-10,.,16,.,.
CCOc1ccc(C2NC(=O)NC(c3ccccc3)=C2C(C)=O)cc1OC (centres undefined),0,27*,-3,8,2,40,21,1
O=C(NCCC1CCCCN1S(=O)(=O)c1ccccc1)C(=O)NCc1ccccc1F (centres undefined),-1,-8,5,-12,2,.,.,.
CCc1nc(SCC(=O)OC(C)C)c2ccccc2n1,0,83*,4,-13,0,-5,97*,-6
S=c1nc(C2CCCCC2)[nH]c2ccccc12,-2,32*,-3,-7,3,14,38*,-6
O=C(Nc1cccc(-c2ccc3nnc(-c4cccs4)n3n2)c1)C1CCCCC1,.,.,.,-7,.,.,.,.
COc1ccc(CC(=O)NC(c2ccccc2)c2ccc(C)cc2)c(OC)c1 (centres undefined),-7,30*,12,-4,1,0,28*,-9
CS(=O)(=O)NCCCn1nc(-c2ccc(F)cc2)ccc1=O,.,.,.,-1,.,.,.,.
O=C(NCc1ccncc1)C(=O)Nc1nc(C23CC4CC(CC(C4)C2)C3)cs1,0,35*,-6,14,.,2,36*,2
C#CCSc1nnnn1-c1cccc(Cl)c1,-1,0,-8,-24,1,3,.,.
